Experimental data taken from the supplement of paper PMC10981050.
Several values for one entry are separate records, joined by “and”; a condition that tells them apart may be missing. Identical values can stand only once. Counter-ions that a name gives are not always drawn.

Experiments:
Test in all cases: cell viability relative to vehicle control; higher = less cytotoxic
Conditions in all cases: 10 µM
K562 = test system: K562
Method in brief: (§1)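 CRISPR-edited mutant clones and isogenic wild-type clones from four leukaemia lines were screened against Selleck bioactive, kinase and epigenetic probe libraries, with identity-inconsistent compounds excluded. Each compound was acoustically dispensed at a single 10 µM dose into 384-well plates holding 2000 cells in 50 µL medium per well. After 48 h the supernatant was removed and CellTiter-Glo luminescence was read. Viability was expressed as percent of the on-plate vehicle control and analysed in Genedata Screener.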

MARIMO = test system: MARIMO
Method in brief: as §1

MOLM14 = test system: MOLM14
Method in brief: as §1

OCI-AML2 = test system: OCI-AML2
Method in brief: as §1

SMILES | cell viability (K562; SRSF2 genotype: SRSF2 P95H/wt) | cell viability (K562; SRSF2 genotype: SRSF2 wt/wt) | cell viability (MARIMO; SRSF2 genotype: SRSF2 P95H/wt) | cell viability (MARIMO; SRSF2 genotype: SRSF2 wt/wt) | cell viability (MOLM14; SRSF2 genotype: SRSF2 P95H/wt) | cell viability (MOLM14; SRSF2 genotype: SRSF2 wt/wt) | cell viability (OCI-AML2; SRSF2 genotype: P95H/wt) | cell viability (OCI-AML2; SRSF2 genotype: wt/wt)
CCN1CCN(Cc2ccc(-c3cc4c(N[C@H](C)c5ccccc5)ncnc4[nH]3)cc2)CC1 | 3.36% and 7.86% | 8.31% | 52.9% | 58.4% | 12.6% | 11.8% | 13.8% | 23%
O=C(CCc1ccc(O)cc1)c1c(O)cc(O)cc1O [Phloretin] | 96.9% and 94.4% | 98.1% | 93.5% | 90.2% | 91% | 95.7% | 87.5% | 87.9%
COc1ccc(-c2ccc3cc(C(=O)O)ccc3c2)cc1C12CC3CC(CC(C3)C1)C2 [Adapalene] | 93.7% and 97.8% | 88.2% | 45.3% | 26.6% | 56.9% | 23.9% | 31.2% | 38.6%
COc1ccc(S(=O)(=O)N(C(C)=O)c2ccccc2/C=C/c2cc[n+]([O-])cc2)cc1 | 19.2% and 41.4% | 38.4% | 6.78% | 8.02% | 15.9% | 3.3% | 6.25% | 9.13%
NC(=O)c1ccc(-c2nc(-c3ccc4c(c3)OCCO4)c(-c3ccccn3)[nH]2)cc1 | 102% and 103% | 92.9% | 98.5% | 103% | 97.5% | 97.6% | 99.6% | 96.8%
Nc1cc(C(F)(F)F)c(-c2cc(N3CCOCC3)nc(N3CCOCC3)n2)cn1 | 30.2% and 37.9% | 31.9% | 23.2% | 20.3% | 11.9% | 11% | 11.6% | 15.7%
Cc1ncc(NC(=O)c2cccc(C(F)(F)F)c2)cc1-c1cnc(OC2CCOCC2)c(N2CCOCC2)c1 | 61.6% and 73.4% | 71.2% | 41.2% | 40.3% | 48.2% | 40.7% | 30.6% | 39%
CCCC(=O)NCCc1csc(-c2ccc(Cl)cc2)n1 [Azoramide] | 86.4% and 89.4% | 98.4% | 79.9% | 83.8% | 102% | 99.5% | 71.1% | 75.5%
CN1CCC(=C2c3ccccc3C=Cc3ccccc32)CC1 [Cyproheptadine hydrochloride (Periactin)] | 90.8% and 86.3% | 83% | 77.3% | 89% | 72.5% | 91.5% | 81.1% | 85%
CC(C)(CCCCCC(O)CCCCCC(C)(C)C(=O)O)C(=O)O | 103% and 96.8% | 102% | 106% | 106% | 104% | 104% | 97.5% | 108%
CC1(C)S[C@@H]2[C@H](NC(=O)[C@H](NC(=O)N3CCNC3=O)c3ccccc3)C(=O)N2[C@H]1C(=O)O [Azlocillin sodium salt] | 90.4% and 87.6% | 81.5% | 82.3% | 92.1% | 86.4% | 88.6% | 88% | 91.8%
Cc1nc2n(c(=O)c1CCN1CCC(c3noc4cc(F)ccc34)CC1)CCCC2O (configuration not stated) [Paliperidone] | 84.4% and 93.4% | 80.7% | 90.2% | 93.2% | 83.5% | 91.8% | 89% | 91.2%
CCOC(=O)[C@H](CCc1ccccc1)N[C@@H](C)C(=O)N(CC(=O)O)C1Cc2ccccc2C1 [Delapril Hydrochloride] | 100% and 97.5% | 95.8% | 91% | 100% | 86.3% | 90.7% | 94% | 91.6%
C[C@@]12CC[C@@H]3[C@@](CC[C@H]4[C@@]3(C)CCC[C@@]4(C)C(=O)O)(CC1=O)C2 [Iso-Steviol] | 100% and 92.9% | 96.7% | 99.4% | 107% | 95% | 94.7% | 88.3% | 101%
O=C1Nc2ccc(I)cc2C1=Cc1cc(Br)c(O)c(Br)c1 | 96.6% and 89.4% | 90.1% | 89.9% | 109% | 84.7% | 93.8% | 86.7% | 90.7%
CC(C)(C)C(O)/C=C/c1ccc2c(c1)OCO2 (configuration not stated) [Stiripentol] | 105% and 95.5% | 101% | 94.5% | 108% | 100% | 107% | 95.3% | 100%
CO/N=C(\C(=O)N[C@@H]1C(=O)N2C(C(=O)O)=C(CSC(=O)c3ccco3)CS[C@H]12)c1csc(N)n1 [Ceftiofur] | 108% | 103% | 110% | 109% | 97% | 108% | 112% | 105%
COc1nccc(-c2c(-c3ccc(F)cc3)ncn2C2CCC(O)CC2)n1 (configuration not stated) | 96.5% and 98.5% | 89.3% | 98.3% | 110% | 107% | 107% | 107% | 107%
CC(=O)c1ccc2c(c1)c1cc(C(C)=O)ccc1n2CCNC(C)C | 5.79% and 17.9% | 9.91% | 5.2% | 2.54% | 2.29% | 0.66% | 4.6% | 20.6%
